In all, about 290,000 compounds went through this assay and about 3,500 (1.2%) were called active. Only a selection was taken, and actives are over-represented in it overall. Values without a mark were called inactive.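 How the source made its calls: active means inhibition above the campaign mean inhibition over all tested compounds plus 3 SD (cut at about 28% in these data); inactive means the rest.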

This experiment has as its system M18 aspartyl aminopeptidase (Plasmodium falciparum 3D7). The experiment can be described thus: PfM18AAP inhibitors, malaria aminopeptidase, primary screen, biochemical, QFRET, recombinant enzyme (AID 1822).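 Further: 0% = plate median of test compound wells and 100% = 2 mM ZnCl2.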 The settings on record: H-Glu-NHMec fluorogenic cleavage, at 7.35 µM, hits give high values.
What is called inhibition is the change of the read-out against control, counted positive when it falls. Regarding `CCCc1nnc(NC(=O)CCC(=O)N2CCN(S(=O)(=O)c3ccc(OC)cc3)CC2)s1`, the inhibition was 3.89%. Turning to `CCCN1Cc2cccc(C(=O)Nc3ccc(S(=O)(=O)N4CCCCCC4)cc3)c2C1=O`, the inhibition is 3.06%. As for `Cc1cc(=O)[nH]c(S)c1C#N`, the figure is 31.9% (active). As for `c1cnc(N2CCN(c3ccc4ccccc4n3)CC2)nc1`, the figure is -7.11%.

Regarding `CC(C)(C)NC(=O)NC(=O)COC(=O)C1c2ccccc2Oc2ccccc21`, the inhibition is 6.75%. For `O=C(NC(=S)Nc1ccc(Cl)c(C(=O)O)c1)c1cncc(Br)c1`, the inhibition was 15.9%. As for `Cc1nc2ccc(S(=O)(=O)NCC(=O)NCCN3CCCCC3C)cc2s1` (centres undefined), the inhibition is -0.01%. On to `O=C1CCCCN1CCCC(=O)N1CCCC(Nc2ccc(F)cc2)C1` (centres undefined), for which the inhibition was 33.9% (active). The same measure for `O=C(Nc1cccnc1Cl)c1cc(-c2cccc(Cl)c2)on1`: -1.19%; for `CCC(c1nnnn1C(C)(C)C)N(Cc1cc2cccc(C)c2n2nnnc12)C1CCCC1` (centres undefined): -1.66%. The same measure for `COc1ccc(Cl)cc1S(=O)(=O)N1CCN(CC(=O)C(C)(C)C)CC1`: -1.35%.

Turning to `Cn1c(=O)[nH]c(=O)c2c1[nH]c(=S)n2Cc1ccccc1`, the inhibition was 51.6% (active). `O=C(C[n+]1ccc2c(c1)nnn2-c1ccccc1)c1ccc(Cl)cc1`: the inhibition was 0%.

On to `CCCCN(Cc1ccccc1)C(=O)C1CCN(Cc2sccc2C)CC1`, for which the inhibition was 10.9%.

With `Oc1ccc(/C=N/Nc2nc(-c3ccccc3F)nc3ccccc23)c(O)c1`, the inhibition was 18%.

As for `CC1CCN(S(=O)(=O)c2ccc3c(ccn3CC(=O)O)c2)CC1`, the inhibition is 4.44%. As for `O=C1CSC(=S)N1c1ccc(O)cc1`, the figure is 8.71%; as for `O=C(NC1CC1)c1ccc2c(c1)NC(=O)c1ccccc1S2`, -6.63%. For the molecule `Cc1cc2c(C)nc(N/N=C/c3ccccc3)nc2o1`, the inhibition was 37.1% (active). On to `O=C(CCN1CCN(C/C=C/c2ccccc2)CC1)Nc1ccccc1Cl`, for which the inhibition is -14.5%. Regarding `CSc1ccc(CCNC(=O)CS(=O)(=O)Cc2nc(-c3ccccc3F)oc2C)cc1`, the inhibition is -0.36%.

For `COc1ccc(-c2csc(Nc3ccc(O)cc3)n2)cc1`, the inhibition was 28.1% (active). `Cc1ccc2c(c1)sc1ncc(NC(=O)c3ccccc3)c(=O)n12`: the inhibition is -1.31%. As to `O=C(Nc1cccc([N+](=O)[O-])c1)Nn1cnnc1`, the inhibition is 77.4% (active).

With `O=C(CSC1=Nc2ccccc2C2=NC(CC(=O)NCc3ccco3)C(=O)N12)NCc1ccco1` (centres undefined), the inhibition was 7.17%.

Take `CCn1c(SCC(=O)Nc2ccc(Br)cc2)nc2sc3c(c2c1=O)CCN(C)C3`: the inhibition is 7.65%.

For `CS(=O)(=O)N(CC(=O)N1CCCCCC1)c1cccc(Cl)c1Cl`, the inhibition is -10.9%. For the molecule `Cc1ccc(-c2n[nH]c(=S)n2/N=C/c2cc3c(cc2[N+](=O)[O-])OCO3)cc1`, the inhibition was 17.7%. For the molecule `CCOc1ccccc1N1C(=O)CC(Sc2nccc(C)n2)C1=O` (centres undefined), the inhibition is -4.13%.
